Compound activity from PubChem.
Rows were chosen to be rich in hits. Some 1.3% of all compounds tested hit in one or more screens of this group.
BCLXL inh = inhibitors of human Bcl-xL, primary screen, biochemical, fluorescence polarization, HTS. GST-Bcl-xL / FITC-Bim BH3 peptide fluorescence polarization. inhibition, % at 10.9 µM. actives 0.7% (n = 320,000). AID 2129, 2009;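 active = inhibition above the mean of all tested compounds plus 3 SD, cutoff set per campaign, cut at about 30% in these data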;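 note: 0% = DMSO wells and 100% = unlabeled Bim-BH3 peptide competitor; inhibitors lower millipolarization by displacing the labeled peptide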
Target sequence (Q07817 whole entry, looked up): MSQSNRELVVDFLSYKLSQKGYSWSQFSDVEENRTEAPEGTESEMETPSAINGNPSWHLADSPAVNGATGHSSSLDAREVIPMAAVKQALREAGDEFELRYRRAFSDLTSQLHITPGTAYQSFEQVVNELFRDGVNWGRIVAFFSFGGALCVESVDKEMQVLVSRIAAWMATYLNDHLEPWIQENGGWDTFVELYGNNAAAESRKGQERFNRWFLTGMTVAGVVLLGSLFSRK
MCL1-BIM inh = inhibitors of MCL1 binding to BIM-BH3, primary screen, biochemical, fluorescence polarization; GST-MCL1 / FITC-Bim-BH3 fluorescence polarization; actives 0.68% (n = 320,000); Induced myeloid leukemia cell differentiation protein Mcl-1 (Homo sapiens), Q07820; inhibition, % at 10.9 µM;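 active = inhibition above the mean inhibition of all tested compounds plus 3 SD, set per campaign, cut at about 40% in these data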;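 note: 0% = DMSO wells and 100% = unlabeled Bim-BH3 peptide control; higher means more loss of mP so more displacement of Bim peptide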
Target sequence (Q07820 whole entry, looked up): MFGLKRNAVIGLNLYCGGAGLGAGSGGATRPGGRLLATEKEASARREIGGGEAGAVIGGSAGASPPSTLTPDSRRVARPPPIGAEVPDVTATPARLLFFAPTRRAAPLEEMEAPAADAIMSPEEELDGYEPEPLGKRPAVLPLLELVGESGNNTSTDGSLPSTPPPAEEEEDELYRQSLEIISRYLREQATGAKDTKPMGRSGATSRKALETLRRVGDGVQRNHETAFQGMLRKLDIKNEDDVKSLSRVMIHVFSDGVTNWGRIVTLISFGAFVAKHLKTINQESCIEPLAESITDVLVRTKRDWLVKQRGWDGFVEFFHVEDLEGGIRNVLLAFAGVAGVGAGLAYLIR
MEX-5 binding = MEX-5 zinc finger RNA-binding disruptors – biochemical, C. elegans, fluorescence polarization, MLPCN library, primary screen | MEX-5/FITC-TCR2 RNA binding; hits give low values | AID 1832, 2009 | actives 0.38% (n = 300,000) | activity score (negative = inhibition of binding), % at 10 µM | Zinc finger protein mex-5 (Caenorhabditis elegans), Q9XUB2;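 active = inhibition past about -25% in most replicates, and total fluorescence under double the plate's negative control median, limit read from the data; inconclusive = replicates evenly split on the limit, or fluorescence at least double controls; inactive = too little inhibition in most replicates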;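 note: 0% = DMSO and -100% = 5 µM competing unlabeled TCR2 RNA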
EBV gp42 inh = Epstein-Barr virus gp42 inhibitors, primary screen, biochemical, uHTS, fluorescence polarization; Glycoprotein 42 (Epstein-Barr virus (strain AG876)), Q1HVG2; Fluorescence polarization binding assay, mP read-out; inhibition, % (tested at 21.74 µM); actives 0.42% (n = 220,000); AID 1085, 2008; in the data active = inhibition above about 50%
GLD-1 TGE inh = GLD-1/TGE RNA complex disruptors, primary screen, biochemical, fluorescence polarization; Female germline-specific tumor suppressor gld-1 (Caenorhabditis elegans), Q17339; purified GLD-1 + fluorescein TGE RNA; inhibition, % at 5.96 µM; actives 0.44% (n = 320,000); AID 2280, 2010;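 active = percent inhibition above a per-plate cutoff, the plate mean of test compounds plus 3 SD, cut at about 30% in these data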;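 note: 0% = DMSO wells with GLD-1 and probe and 100% = wells lacking GLD-1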
* = called active by the depositor; ? = inconclusive; / = no result given.

SMILES | BCLXL inh | MCL1-BIM inh | MEX-5 binding | EBV gp42 inh | GLD-1 TGE inh
CC(=O)C1(C)OC(N)=C(C#N)C(c2ccccc2)C1(C#N)C#N (stereo unspecified) | 43* | 37 | -13 | 0 | 27
CN(C)c1ccc(/C=C/c2cc[n+](C)cc2)cc1 | 9 | -5 | 27 | -91 | 95*
CC1CCc2[nH]c3ccc(C(=O)NCCCOC(C)C)cc3c2C1 (stereo unspecified) | 2 | 5 | -1 | -3 | 4
COc1ccc(OC)c(/C=C2\SC(=S)N(Cc3cccnc3)C2=O)c1 | -23 | -46 | -8 | 142* | -16
Fc1cccc(CSc2nc3ccncc3[nH]2)c1 | -2 | 1 | 0 | -8 | 8
O=C1C(=O)N(CCS(=O)(=O)c2ccccc2)c2ccc(F)cc21 | 4 | 7 | 2 | / | 4
Nc1cc(S(=O)(=O)N2CCCCC2)ccc1Oc1ccccc1 | 9 | 3 | -1 | -8 | 1
O=[N+]([O-])c1ccc(Nc2ccccc2O)c2nonc12 | / | / | -36* | / | /
Fc1ccc(Br)cc1C1C=C(c2ccc(Br)s2)Nc2ncnn21 (stereo unspecified) | 38* | -2 | -2 | -18 | 19
CCOc1ccc2[nH]c(C)c(CN3CCOCC3)c(=O)c2c1 | 8 | 4 | -8 | -14 | 6
O=C(CC1Nc2ccccc2NC1=O)Nc1cc(Cl)cc(Cl)c1 (stereo unspecified) | -4 | 1 | ? | 21 | 1
CN(C)S(=O)(=O)c1ccc(NC(=O)CNc2cc(S(=O)(=O)N3CCCC3)ccc2OCC(F)(F)F)cc1 | -3 | -6 | 1 | -34 | 1
CC(=O)C1=C(c2cccc([N+](=O)[O-])c2)N(C(C)=O)n2c(C)nnc2S1 | 5 | 10 | -47* | 4 | 8
CCN1CCc2c(sc(NC(=O)c3ccc4ccccc4c3)c2C(N)=O)C1 | -33 | -53 | -46* | / | -82
O=C(O)c1ccccc1-c1c2cc(I)c(=O)c(I)c-2oc2c(I)c(O)c(I)cc12 | 110* | 115* | / | / | 49*
CCOC(=O)c1sc(=S)n(C)c1NC(=O)c1ccccc1C | 7 | 5 | 1 | -28 | 2
COc1ccccc1NC(=S)NNC(=O)c1cc(C)n(C)n1 | 0 | 4 | -26* | -20 | 3
O=C1C=C(c2ccc3c(c2)oc2ccccc23)C[C@@H](c2ccc3c(c2)OCO3)C1 | 0 | -1 | / | / | 3
CCOC(=O)CNc1c(-c2ccc(Cl)cc2)nc2cnccn12 | 28 | 26 | -8 | 21 | 1
COc1ccc(OC)c(S(=O)(=O)Nc2ccc(O)c(Sc3ncn[nH]3)c2)c1 | 9 | 16 | -34* | -8 | 4
Cn1ccnc1Sc1nc2ccccc2nc1NS(=O)(=O)c1ccccc1 | 34* | 39 | -11 | 12 | 39*
COc1ccc(NC(=O)N2c3ccc(OC)cc3C(C)=CC2(C)C)cc1 | 11 | 0 | 1 | 7 | 16
O=C(CSc1nnc(CNC(=O)c2cccc(C(F)(F)F)c2)o1)NC1CCCCC1 | 2 | 1 | -2 | / | 8
Cc1c(N)cccc1[N+](=O)[O-] | 7 | 7 | / | / | -9
CN(Cc1ccon1)C(=O)CC1C(=O)NCCN1Cc1ccc(Cl)c(F)c1 (stereo unspecified) | 36* | 35 | -4 | / | 25
SMILES | BCLXL inh | MCL1-BIM inh | MEX-5 binding | EBV gp42 inh | GLD-1 TGE inh
Cc1nnc(SC(C)C(=O)Nc2ccc(Cl)cc2Cl)[nH]c1=O (stereo unspecified) | / | / | / | / | 4
O=C(N/N=C/c1cc(Br)cc(Br)c1O)c1ccncc1 | 33* | 45* | -4 | 21 | 31*
C=CCC[C@@H](Cc1ccc(F)cc1)C(=O)OC[C@@H](Cc1c[nH]c2ccccc12)NC(=O)[C@H](CC=C)CC(=O)N[C@H](CO)Cc1ccccc1 | / | / | / | / | 3
O=C(N/N=C/c1ccc(O)cc1O)c1ccncc1 | 10 | 13 | -7 | / | 6
COc1ccc(OC)c(NC(=O)CSc2sc3c(O)cc(=O)[nH]c3c2C#N)c1 | 14 | 27 | 1 | / | 3
CCOc1cccc(C2C(C(=O)c3ccco3)=C(O)C(=O)N2c2nnc(C)s2)c1 (stereo unspecified) | 43* | 34 | / | / | 50*
COCCN1CCn2c(nc3cc(NC(=O)NC4CCCCC4)ccc32)C1 | 33* | 35 | / | 35 | 5
COc1ccc(Nc2ncnc3nc[nH]c23)cc1OC | -1 | -1 | -33* | -8 | 1
CCOC(=O)COn1c(=O)c(-c2cc3ccccc3o2)[n+]([O-])c2ccccc21 | 18 | 7 | -37* | 28 | 16
COC(=O)c1cc2c(-c3ccccc3)c(C)c3ccccn3c-2c1C(=O)OC | 47* | 43* | -4 | 65* | 63*
COc1ccc(C(=O)Nc2nc(-c3ccc([N+](=O)[O-])cc3)c(-c3ccccc3)s2)cc1 | -1 | 4 | -162* | / | 0
O=C(O)/C(=C/c1ccco1)NC(=O)c1ccc(Br)o1 | 17 | 23 | 1 | / | -1
CC1(OC(=O)C2CCCC2)C(=O)C=C2C=C(C3CC3)OC=C2C1=O (stereo unspecified) | 50* | 42* | -12 | / | 44*
CSCC(C)N1CCC(N2CCC(C(=O)NCc3ccccn3)CC2)CC1 (stereo unspecified) | 33* | 40* | ? | / | 18
O=C(O)C1Nc2c(C(F)(F)F)ccc(Cl)c2C2C=CCC12 (stereo unspecified) | 38* | 48* | -16 | / | 15
COCCN1CCn2c(nc3cc(NC(C)=O)ccc32)C1 | 17 | 14 | -1 | / | 3
CCN(CC)CCN1C(=O)C(=O)/C(=C(/O)c2ccc(S(=O)(=O)N3CCOCC3)cc2)C1c1ccc(C(C)(C)C)cc1 (stereo unspecified) | 2 | 9 | 1 | / | -1
CCN1/C(=C2/SC(=S)N(NC(C)=O)C2=O)Sc2ccccc21 | / | / | -46* | / | /
CCOc1ccc2[nH]c3ncccc3c(=O)c2c1 | 42* | 52* | -13 | / | 26
CCSc1nc2nc(C)cc(C)n2n1 | 2 | 0 | -3 | -5 | 14
Cn1c(CCn2ccccc2=O)nc2cc(NC(=O)COc3ccccc3)ccc21 | 5 | 9 | 2 | / | 5
COc1cccc(-c2cc(C(F)(F)F)c3c(N)c(C#N)sc3n2)c1 | 27 | 46* | -4 | -37 | -2
CC(C)C(NC(=O)/C(=C/c1ccco1)NC(=O)c1ccc(Br)o1)C(=O)O (stereo unspecified) | 35* | 45* | -4 | / | 16
